The target of one assay is Albumin (Bos taurus) (UniProt P02769). Put plainly: bovine serum albumin binders on microarray, profiling panel, artefact control for SMM control protein annotation, biochemical, small-molecule microarray, Alexa647 label, 635/667 nm fluorescence (AID 1118).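 Further: score merges 667 nm emission intensity and signal-to-noise per printed compound spot.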 As to conditions: BSA-A647 binding, fluorescence 635 nm, higher = more signal.
Assay [1] in a line: small-molecule microarray binders of probe aXIP, primary screen, biochemical, NeuroSMM set, 635/667 nm fluorescence (AID 1119).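 Further: probe is the protein aXip251-270 applied at 1 µg/mL to compound-printed slides; binding of probe to printed compounds measured as 667 nm fluorescence plus signal to noise.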 To be noted: higher = more signal, called active from +8 up or from −8 down.
Assay [2] is described as follows: small-molecule binders of probe aNOTCH3, primary screen, biochemical, small-molecule microarray, 635/667 nm fluorescence (AID 1120).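 Further: probe is a biotin-tagged antibody raised against NOTCH3 rather than NOTCH3 protein; score merges spot fluorescence near 667 nm with spot signal to noise.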 To be noted: higher = more signal.
Assay [3] is described as follows: small-molecule binders of probe aNOTCH2, primary screen, biochemical, small-molecule microarray, 635/667 nm fluorescence (AID 1121).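 Further: score merges feature fluorescence read at 667 nm with its signal to noise.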 To be noted: higher = more signal.
For assay [4], the target named is Carbonic anhydrase 2 (Homo sapiens) (UniProt P00918). Put plainly: CAII small-molecule binders, profiling panel, biochemical, small-molecule microarray, Alexa647-labelled CAII (AID 1122). To be noted: CAII-A647 binding fluorescence, higher = more signal.
The nature of assay [5]: COS7 lysate on small-molecule microarray, probe aHis, 635 nm (AID 1123).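 Further: z-score combines 667nm fluorescence intensity with signal-to-noise per printed compound spot.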 To be noted: COS7 cell lysate, fluorescence, higher = more signal.
Assay [6] can be described thus: compound binding in COS7 lysate, probe aLAP1, primary screen, cell lysate, small-molecule microarray (AID 1124).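 Further: lysate comes from COS7 cells expressing LAP1 and is applied at 0.3 µg/mL; score merges spot fluorescence near 667 nm with signal-to-noise over triplicate slides.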 To be noted: probe aLAP1, fluorescence, higher = more signal.
In the next assay the test system is Sam68 (KHDRBS1). Put plainly: Sam68 small-molecule binders, primary screen, biochemical, small-molecule microarray, 635 nm fluorescence (AID 1125).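 Further: score merges 667 nm channel intensity with signal to noise over triplicate slides.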 To be noted: small-molecule microarray binding, higher = more signal.
Assay [7] concerns Chordin-like protein 2 (CHRDL2). Put plainly: CHRDL2 small-molecule binders, primary screen, biochemical, small-molecule microarray, 635 nm fluorescence (AID 1126).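 Further: printed compound slides probed with Chrdl2 protein at 4 µg/mL for 1 h at 4 C; score merges 667 nm emission intensity with signal to noise over three replicate slides.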 To be noted: small-molecule microarray binding, fluorescence 635 nm; higher = more signal.
Assay [8] has as its target Concanavalin-A (Canavalia ensiformis) (UniProt P02866). Put plainly: ConA small-molecule binders, primary screen, artefact control for SMM control protein annotation, biochemical, small-molecule microarray, Alexa647 label, 635 nm (AID 1127).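 Further: z combines 667 nm emission intensity with signal-to-noise across three replicate slides.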 To be noted: ConA-A647 binding fluorescence, higher = more signal.

Several values for one entry are separate records, joined by “and”; a condition that tells them apart may be missing. Equal entries are not always repeated. Activity calls are given as the source filed them.

Albumin (Bos taurus), sequence (P02769 whole entry, looked up): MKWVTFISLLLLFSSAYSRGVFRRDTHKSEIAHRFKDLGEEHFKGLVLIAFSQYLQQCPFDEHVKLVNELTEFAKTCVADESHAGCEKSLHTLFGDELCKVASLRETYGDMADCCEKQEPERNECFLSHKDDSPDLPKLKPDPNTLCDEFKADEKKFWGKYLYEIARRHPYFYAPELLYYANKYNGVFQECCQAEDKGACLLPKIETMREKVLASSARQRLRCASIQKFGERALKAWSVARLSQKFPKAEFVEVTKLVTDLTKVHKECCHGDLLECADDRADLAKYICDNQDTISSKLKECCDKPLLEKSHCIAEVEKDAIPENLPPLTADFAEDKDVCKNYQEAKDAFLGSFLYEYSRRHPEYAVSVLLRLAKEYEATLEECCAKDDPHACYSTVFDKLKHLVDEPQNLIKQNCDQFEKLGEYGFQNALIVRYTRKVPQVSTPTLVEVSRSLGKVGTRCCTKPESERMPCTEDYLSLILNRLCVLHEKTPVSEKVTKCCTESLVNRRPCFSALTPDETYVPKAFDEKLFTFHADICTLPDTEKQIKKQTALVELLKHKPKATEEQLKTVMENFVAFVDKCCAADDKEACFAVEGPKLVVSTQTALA
Concanavalin-A (Canavalia ensiformis), sequence (P02866 whole entry, looked up): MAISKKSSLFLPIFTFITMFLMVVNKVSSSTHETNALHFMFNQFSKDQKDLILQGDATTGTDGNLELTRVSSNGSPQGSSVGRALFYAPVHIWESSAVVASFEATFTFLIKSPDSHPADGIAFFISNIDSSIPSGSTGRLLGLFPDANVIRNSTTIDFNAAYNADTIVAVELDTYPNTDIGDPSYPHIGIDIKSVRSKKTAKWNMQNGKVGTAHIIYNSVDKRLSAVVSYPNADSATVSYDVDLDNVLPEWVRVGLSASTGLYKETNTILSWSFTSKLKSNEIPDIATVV

With `C=CCN(CCCCC)C(=O)C1N(C(C)(C)CO)C(=O)C2C(C(=O)O)C3C=CC21O3` (stereo not given), the composite z-score with Albumin (Bos taurus) is -0.544 and -0.85; in [2], -0.484 and -0.372; in assay [3], -0.112 and -0.0984; in assay [4] it was 0.196 and 0.327; in assay [5], -1.14 and -0.703; in assay [6], -0.385 and 0.137. In addition, the composite z-score is -1.11 and -1.2 in the assay with Sam68 (KHDRBS1); -1.84 and -2.83 in assay [7]; -1.83 and -1.31 in assay [8]. Further, the composite Z-score in [1] was 0.159 (inactive) and -0.421 (inactive).

In the case of `O=C1[C@H]2[C@H]3[C@H](O)[C@H](O)CC(=NOCc4ccccc4)[C@H]3CC[C@H]2C(=O)N1Cc1ccccc1`, the composite z-score was 0.273 with Albumin (Bos taurus); -0.136 in assay [2]; -0.0729 in assay [3]; 0.0146 in [4]; 0.233 in assay [5]; -0.123 in [6]. Also, the composite z-score was -0.873 in the assay on Sam68 (KHDRBS1), 0.374 in assay [7] and -0.229 in assay [8]. For the same molecule, in [1], the composite Z-score is -0.283 (inactive).

Consider `C[N+](C)(C)CCCCCCNC(=O)[C@@H]1C[C@@H]2C(=O)N[C@@H](CCCC[N+](C)(C)C)C(=O)N2[C@@H]1c1ccc(O)cc1`, for which the composite z-score was -0.595 and 0.0621 with Albumin (Bos taurus); -0.0918 and 0.0016 in assay [2]; -0.164 and -0.147 in assay [3]; 0.747 and 0.82 in assay [4]; -0.251 and 0.233 in [5]; 0.774 and 0.322 in assay [6]. The composite z-score is -0.351 and 0.428 in the assay with Sam68 (KHDRBS1); 0.952 and 0.671 in [7]; 0.197 and 0.299 in assay [8]. In assay [1], the composite Z-score is 0.722 (inactive) and 0.318 (inactive).

With `COC(=O)[C@@]1(Cc2ccccc2)[C@H]2c3cc(C(=O)N(C)C)n(C[C@H](O)CO)c3C[C@H]2CN1C(=O)c1ccccc1`, the composite z-score in the assay with Albumin (Bos taurus) was 0.4 and 1.14; in assay [2], 0.0208 and 0.52; in [3], 0.0538 and 0.261; in assay [4], 0.897 and 0.841; in assay [5], 3.13 and 1.27; in assay [6], 0.562 and 0.966. Besides, the composite z-score in the assay on Sam68 (KHDRBS1) was -0.278 and -0.421; in assay [7], -0.138 and -0.519; in assay [8], -0.148 and -0.0788. For the same molecule, the composite Z-score in assay [1] was -0.506 (inactive) and -0.574 (inactive).

As for `COc1ccc(COC(=O)NN=C2C[C@@H](O)[C@@H](O)[C@@H]3[C@@H]4C(=O)N(C(C)(C)C)C(=O)[C@@H]4CC[C@H]23)cc1`, the composite z-score is 0.682 with Albumin (Bos taurus); -0.194 in assay [2]; -0.0001 in [3]; 0.633 in assay [4]; 0.7 in assay [5]; 1.51 in [6]. Moreover, the composite z-score was 1.22 in the assay with Sam68 (KHDRBS1), 0.0955 in [7] and -0.457 in assay [8]. Moreover, the composite Z-score in [1] was 1.08 (inactive).

As to `CC(C)=CCCC(C)=CCON=C1C[C@@H](O)[C@@H](O)[C@@H]2[C@@H]3C(=O)N([C@@H](C)c4ccccc4)C(=O)[C@@H]3CC[C@H]12`, the composite z-score with Albumin (Bos taurus) was 0.799; in assay [2], -0.0048; in assay [3], 0.296; in assay [4], 0.206; in [5], 1.37; in assay [6], 0.308. The composite z-score with Sam68 (KHDRBS1) was found to be 1.12; in assay [7], 1.03; in [8] it was 0.0996. The composite Z-score in assay [1] was -0.501 (inactive).

On to `C[C@@H]1CC[C@H]2C(=O)O[C@H](CN=[N+]=[N-])CN2[C@H]1c1ccc(Br)cc1`, for which the composite z-score with Albumin (Bos taurus) is -0.507 and 0.491; in [2], -0.125 and -0.197; in assay [3], -0.245 and -0.0569; in assay [4] it was -0.188 and -0.223; in [5], -0.0295 and -0.382; in [6], 0.268 and -0.329. Further, the composite z-score in the assay on Sam68 (KHDRBS1) is -0.167 and 0.113; in assay [7], 0.735 and 0.382; in assay [8], -0.726 and 0.0516. The composite Z-score in [1] was 0.142 (inactive) and 0.753 (inactive).

As for `C=CC[C@@H](O)c1ccc(O)c2ccccc12`, the composite z-score was -0.0028 and -0.264 with Albumin (Bos taurus); 0.347 and 0.0296 in assay [2]; -0.0523 and -0.153 in assay [3]; 0.524 and 0.379 in assay [4]; 1.18 and 1.3 in [5]; 0.207 and -0.0872 in [6]. Further, the composite z-score in the assay on Sam68 (KHDRBS1) was 1.04 and 1.08; in [7] it was 1.38 and 1.23; in assay [8], 0.89 and 0.565. In assay [1], the composite Z-score is 1.21 (inactive) and -0.181 (inactive).

`C=CCN(CCCC)C(=O)C(c1cccs1)N(C(=O)/C=C\C(=O)O)c1ccc(CCO)cc1` (stereo not given): the composite z-score in the assay with Albumin (Bos taurus) is -1.02 and -2.4; in [2], -0.437 and -0.449; in [3], -0.171 and -0.202; in assay [4] it was 0.864 and 0.861; in assay [5], 0.0769 and -0.501; in assay [6], 0.132 and -0.426. Further, the composite z-score in the assay with Sam68 (KHDRBS1) is -0.798 and -1.53; in assay [7], -1.26 and -4.41; in assay [8], -1.83 and -1.63. Besides, the composite Z-score in assay [1] is 0.127 (inactive) and -0.0505 (inactive).

Regarding `COC(=O)C1=C(C)N(Cc2ccccc2)[C@]23O[C@](C(=O)OC)(C(=O)N2[C@@H]1c1ccccc1)[C@H]1CCCC(=O)[C@H]13`, the composite z-score was -0.0265 and -0.0851 with Albumin (Bos taurus); 0.19 and -0.136 in assay [2]; -0.0116 and -0.0649 in assay [3]; 0.311 and -0.0597 in assay [4]; 0.685 and -0.0027 in assay [5]; 0.26 and -0.0668 in assay [6]. In addition, the composite z-score was 0.174 and 0.227 in the assay on Sam68 (KHDRBS1); 0.228 and 0.551 in [7]; 1 and 0.279 in assay [8]. Besides, the composite Z-score in [1] is -0.138 (inactive) and -0.0964 (inactive).

Turning to `CCN1C(=O)[C@H]2[C@H]3[C@H](O)[C@H](O)CC(=NOC[C@@H](O)COCc4ccco4)[C@@H]3CC[C@H]2C1=O`, the composite z-score with Albumin (Bos taurus) is -0.423 and 0.677; in assay [2], -0.161 and -0.0026; in assay [3], -0.17 and -0.234; in [4], -0.473 and 0.753; in assay [5], -0.945 and 0.351; in assay [6], -0.0847 and -0.0256. In addition, the composite z-score in the assay with Sam68 (KHDRBS1) was -0.368 and 0.0907; in [7], 1.54 and 0.0802; in [8] it was -0.716 and 0.422. Moreover, in assay [1], the composite Z-score was -1.03 (inactive) and -0.471 (inactive).

Turning to `C=CCN(C(=O)C(c1cccs1)N(C(=O)/C=C\C(=O)O)c1c(Cl)cccc1CO)C(C)(C)C` (stereo not given), the composite z-score was -0.693 and -0.455 in the assay with Albumin (Bos taurus); -0.538 and -0.562 in [2]; -0.125 and -0.182 in assay [3]; 0.884 and 0.936 in assay [4]; -0.625 and -0.42 in assay [5]; -0.766 and -0.131 in [6]. Also, the composite z-score in the assay on Sam68 (KHDRBS1) is -1.95 and -0.769; in assay [7] it was -2.35 and -3.64; in assay [8], -1.12 and -0.782. Also, the composite Z-score in [1] is 0.0333 (inactive) and 0.242 (inactive).

Turning to `COC(=O)[C@H](C)NC(=O)CCC1CC(OC(=O)NCCc2ccc(F)cc2)CC2(CCCC(COC(=O)NCCCN3CCCC3=O)O2)O1` (stereo not given in full), the composite z-score with Albumin (Bos taurus) was 0.171; in [2], 0.0159; in assay [3], 0.666; in assay [4], 0.194; in [5] it was 0.275; in [6], 0.0736. Also, the composite z-score in the assay with Sam68 (KHDRBS1) was found to be 1.3; in assay [7], 0.407; in assay [8], 1.07. Further, the composite Z-score in assay [1] was 2.06 (inactive).

Regarding `C[C@@]1([C@@H](NC(=O)Cc2ccccc2)c2ccc(-c3ccccc3)cc2)C[C@H]1C1CCCCC1`, the composite z-score is 0.895 and 0.715 and 0.978 with Albumin (Bos taurus); 0.767 and 1.49 and -0.137 in assay [2]; 0.24 and 0.797 and -0.324 in [3]; 0.426 and 0.62 and 0.464 in [4]; 0.0877 and 1.59 and 2.69 in assay [5]; 0.566 and 1.22 and 0.475 in assay [6]. Further, the composite z-score in the assay on Sam68 (KHDRBS1) is 0.158 and 0.69 and 1.33; in assay [7], 0.261 and -0.0345 and -0.954; in assay [8], 0.956 and 0.166 and 1.12. The composite Z-score in assay [1] is 1.18 (inactive) and 0.111 (inactive) and 0.428 (inactive).

On to `C=CCN(Cc1ccccc1)C(=O)C(c1cccs1)N(C(=O)/C=C\C(=O)O)c1ccc(CCO)cc1` (stereo not given), for which the composite z-score with Albumin (Bos taurus) was -0.047 and 0.278; in [2] it was -0.532 and -0.475; in assay [3] it was -0.213 and -0.2; in [4], 0.824 and 0.335; in [5] it was -0.577 and -0.107; in [6] it was -0.0165 and -0.602. Besides, the composite z-score in the assay with Sam68 (KHDRBS1) was -0.581 and -1.13; in [7] it was -2.94 and -1.92; in assay [8], -0.772 and -0.564. Further, in assay [1], the composite Z-score was -0.18 (inactive) and -0.296 (inactive).

`CCCCCN1CC=CC23O[C@@H]4C=CCCOC(=O)C4[C@H]2C(=O)N(C(C)CO)[C@@H]3C1=O` (stereo not given in full): the composite z-score was 0.345 and -0.098 with Albumin (Bos taurus); -0.536 and -0.0416 in [2]; -0.475 and -0.181 in assay [3]; 0.792 and 0.844 in [4]; 0.654 and 1.55 in assay [5]; 0.114 and 0.885 in assay [6]. Further, the composite z-score in the assay on Sam68 (KHDRBS1) is 0.656 and 0.708; in [7] it was -0.397 and -0.845; in [8], -0.0729 and 0.147. The composite Z-score in [1] was -0.0812 (inactive) and -0.45 (inactive).

These data come from PubChem BioAssay.
